Experimental data reported in the supplement of paper PMC6555819.

system: RARg homodimer (NR concentration 270 nM); test: PBM binding z-score (relative to random genomic background probes); higher = stronger binding; sequences stand for … in GC…GCGATTGACAGCGTAGAATGAAGG
Procedure, shortened: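 Binding z-scores take random background probes as their reference. They come from custom Agilent 4×180K protein-binding microarrays incubated 1 h with ligand-free nuclear receptor dimers, with antibodies against each partner (one per run) detecting binding. Scanned fluorescence was regression-normalized.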

Row | Sequence | PBM binding z-score
1 | ATATGTAGGTTAGATCCGGGTCATTCAGGCTATG | 1.63
2 | AGTCAAAGTTCACTAGGTAACGTCAGATTCAGCT | 5.98
3 | CATACAGGGTCAGCTAGGCCATAGTAGGGACGGC | 4.7
4 | ATCTCTAGGTAAAACTCAGTTCAGTGAAGAACGC | 0.586
5 | ATCTCTAGGGAAAGTTCAGTGAAAGATCGATAGA | 2.11
6 | GATACAGAGTCAAGGCCAGAGTACGCGTATTGAT | 0.345
7 | GGAACGAGGGCATAGTTGATAGCATCTGTCGACG | 1.22
8 | TAGCCTAGGTCATTCAGGGGCCCGTATAGAAAGC | 3.89
9 | CCTCGGAGGACAGAAGGTCAGAGCGGTCCGCTTT | 3.6
10 | CCTAGTTGGTCAGGACGTCACACACCGGATATGA | 0.776
11 | CCTCGGAGGACAGAAGGTCAGAGATGTCCGCTTT | 3.21
12 | CGTCCAAGGTCTGAGAGGTCAGTGAATGCCGAGT | 3.36
13 | ATCTCTAGGTACAAGTTCAGTGAATCCCGAGGAT | 1.14
14 | GCAGAAAGGTGAAACGCAGGTAACTCAGGGTGGC | 1.84
15 | GCTAGCAAGCCATTTGGGTCACTCAATGACGGGC | 0.621
16 | CGAACTAGGTCATTGACAGGACAGGGAATAGTAA | 4.36
17 | ACAGGCAGGTGAGTGAAGGTAACTCAGCTGGACG | 0.135
18 | CAAACTAGGTTAAGAGGTCAAAGTCCGCTTCCCG | 5.15
19 | TCGAGTAGGTTACCAATGGGGCATCCAGCTTTCT | 0.452
20 | TACCCTAGGTCATGCGGGCCAGTATAGTGTCGGC | 4.89

Row | Sequence | PBM binding z-score
21 | CTCGAACGGTCGTGCTCAGGTGAGTATACCAAAC | 0.489
22 | TATACAGAGTCAAAGGCCAGAGTACGAATGTCGA | 1.01
23 | TCTTGTAGATCAGCAGGGTAAGAAAGCTGGCCAA | -0.5
24 | ACTATTGGTTGACTTAGGGCAACCGATACGACGC | 0.894
25 | CGTCCAAGGTCAGAGAGGTCAGTGATTGCCGAGT | 7.26
26 | CCTACTGGGCCAAAAAGGTCACTGATGCCGATAA | 4.86
27 | CCTCGGAGGACAACACGAGGTCAGAGCTGCCAGA | 3.22
28 | CGAACGAGGGCTTGAGTTGATAGCAAATGCCGAT | -0.288
29 | AGTCAAGGTTCAGGACGAGGTAACGTAAAGCACG | 2.41
30 | CGAACTAGGTCAGAACAGGACAGGGAAGGATGAT | 2.91
31 | CCTACTGGGCCACGAAAGGACATTGATTCAGTGA | 1.01
32 | AGAACGCGGGCAATGAGTTGATAGCACGGGTGGC | 0.194
33 | CCTCGGAGGATAACAGGAGGTCAGAGCTGCCAGA | 2.11
34 | ATATGTAGGTTACACCCGGGTCATTCAGGCTATG | 2.06
35 | AGAATGAGGGTATACGTAGATCAGGGAAGAAAGT | 0.277
36 | CCTACTTGGCCAAAGGTCATTGATTCCAATGCTC | 4.64
37 | ACTCGGAGGACACAGGTCAGAGCTACGCCAGTGA | 3.12
38 | AGAATGAGGTTATTCGTAGATCAGGGAAGAAAGT | 0.782
39 | TAGCCTAGGTCAGATCGGGACAGTATACGCTATA | 3.78
40 | CGAACTAGGTCAGAACAGGGCAGTGAAGGATGAT | 3.35
